Results from article PMC5540273 (PLoS ONE, 2017).

Experiments:
Conditions in all cases: concentration: 1 μM, replicates: in singlicate; n = 1
PIM1 = test system: PIM1
PIM2 = test system: PIM2
PIM3 = test system: PIM3
PIP5K1A = test system: PIP5K1A
PIP5K1C = test system: PIP5K1C
PIP5K2B = test system: PIP5K2B
PIP5K2C = test system: T1, PIP5K2C
T1 construct: gene PIP4K2C

PKAC-alpha = test system: T2, PKAC-alpha
T2 construct: gene PRKACA

PKAC-beta = test system: T3, PKAC-beta
T3 construct: gene PRKACB

PKMYT1 = test system: PKMYT1
PKN1 = test system: PKN1
PKN2 = test system: PKN2
PLK1 = test system: PLK1
PLK2 = test system: PLK2
PLK3 = test system: PLK3
PLK4 = test system: PLK4
PRKCD = test system: PRKCD
PRKCE = test system: PRKCE
PRKCH = test system: PRKCH
PRKCI = test system: PRKCI
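Note: KINOMEscan kinase panel screen.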

| SMILES | %Inh (PIM1) [%] | %Inh (PIM2) [%] | %Inh (PIM3) [%] | %Inh (PIP5K1A) [%] | %Inh (PIP5K1C) [%] | %Inh (PIP5K2B) [%] | %Inh (PIP5K2C) [%] | %Inh (PKAC-alpha) [%] | %Inh (PKAC-beta) [%] | %Inh (PKMYT1) [%] | %Inh (PKN1) [%] | %Inh (PKN2) [%] | %Inh (PLK1) [%] | %Inh (PLK2) [%] | %Inh (PLK3) [%] | %Inh (PLK4) [%] | %Inh (PRKCD) [%] | %Inh (PRKCE) [%] | %Inh (PRKCH) [%] | %Inh (PRKCI) [%] |
| --- | --- | --- | --- | --- | --- | --- | --- | --- | --- | --- | --- | --- | --- | --- | --- | --- | --- | --- | --- | --- |
| Nc1nc(-c2nccs2)c(-c2ccnc3ccccc23)s1 [GW693542] | 9 | 0 | 0 | 0 | 45 | 0 | 28 | 0 | 13 | 0 | 6 | 2 | 0 | 0 | 0 | 0 | 1 | 8 | 16 | 30 |
| COc1cc2ncnc(Nc3ccc4nc(-c5ccccc5)[nH]c4c3)c2cc1OC.Cl [GW282450] | 0 | 0 | 0 | 6 | 54 | 3 | 11 | 6 | 0 | 10 | 0 | 0 | 9 | 0 | 0 | 94.5 | 14 | 17 | 0 | 31 |
| Cc1ccccc1-n1cnc2c(N)ncnc21 [SKF-97510] | 0 | 0 | 2 | 0 | 0 | 0 | 0 | 10 | 0 | 0 | 0 | 0 | 0 | 0 | 0 | 0 | 0 | 0 | 0 | 0 |
| COc1cccc(-c2cc(-c3c[nH]nc3-c3ccccn3)ccn2)c1 [GW680338] | 0 | 0 | 0 | 19 | 69 | 21 | 55 | 0 | 0 | 0 | 0 | 7 | 13 | 0 | 7 | 0 | 12 | 13 | 1 | 0 |
| CN1C(=O)C(Nc2ccc(Cl)c(C(=O)O)c2)=C(c2ccc(Cl)cc2)C1=O [SB-404290] | 0 | 0 | 0 | 11 | 0 | 0 | 0 | 0 | 4 | 0 | 91.6 | 31 | 18 | 24 | 18 | 0 | 0 | 35 | 0 | 0 |
| Cc1cccc(-c2nc(Nc3ccc4[nH]ncc4c3)c3ccccc3n2)n1 [GW857175] | 5 | 38 | 0 | 0 | 0 | 42 | 0 | 34 | 0 | 19 | 10 | 0 | 11 | 12 | 15 | 8 | 11 | 0 | 0 | 33 |
| Cc1cc(-c2ccc3c(c2)CC[C@@H](N[C@@H](C)c2ccccc2)C3)cnc1N.Cl [GW412617] | 11 | 0 | 0 | 0 | 34 | 14 | 0 | 0 | 9 | 0 | 8 | 0 | 16 | 0 | 0 | 0 | 7 | 0 | 17 | 0 |
| COc1ccccc1CNC(=O)c1cc(C(=O)c2ccccc2C)c[nH]1 [GSK364507] | 0 | 0 | 0 | 0 | 26 | 8 | 25 | 0 | 0 | 0 | 0 | 0 | 0 | 0 | 0 | 100 | 0 | 1 | 6 | 3 |
| Cc1ccc(NC(=O)Nc2cc(C(C)(C)C)nn2-c2ccccc2)cc1 [GSK1014915] | 0 | 0 | 0 | 0 | 29 | 12 | 3 | 0 | 0 | 14 | 53 | 0 | 0 | 0 | 0 | 0 | 0 | 0 | 5 | 28 |
| O=C(Nc1n[nH]c2nc(-c3nccs3)c(Br)cc12)C1CC1 [SB-742251] | 0 | 0 | 0 | 7 | 67 | 23 | 27 | 0 | 0 | 3 | 6 | 0 | 0 | 0 | 0 | 0 | 0 | 11 | 0 | 5 |
| Cc1cccc(-c2nc(Nc3ccncc3)c3ccccc3n2)n1 [GW855857] | 0 | 18 | 0 | 10 | 40 | 0 | 18 | 23 | 30 | 0 | 0 | 0 | 6 | 0 | 0 | 0 | 29 | 0 | 0 | 32 |
